Experimental data reported in PubChem BioAssay AID1259418 (Broad Institute, 2018).
The campaign covered roughly 3,400 compounds. About 840 (25%) were called active. About 11% were inconclusive and are not listed. Not all results are given here. Results with a measured potency or affinity are listed apart. Unmarked numbers belong to inactive results.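 How the source made its calls: active means fitted half-maximal concentration of signal decrease at or below twice the sample's top tested concentration; inconclusive means flat curve between -70 and -30 percent, or poor fit; inactive means flat within 30 percent, signal rise, or potency above limit.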

Test: inhibitors of Toxoplasma growth in IFN-γ-primed HeLa – cell-based, ME49Luc, luciferase, 72 h, dose response (AID 1259418)
Details: T. gondii ME49Luc in IFN-y HeLa, stronger effect = lower value, -100% = high-dose IFN-γ control wells; at 19.5 µM unless noted

SMILES | max activity
Cn1nnc2c(NCCc3c[nH]c4ccccc34)ncnc21 | 6.96% [at 0.35 µM]
CCc1c(C)sc2c1CCN(Cc1nc(-c3ccc(OC)cc3)oc1C)C2c1ccccc1 (centres undefined) | 15.1% [at 5 µM]
N#Cc1cccc(-c2ccc(C3[C@@H]4CN(C(=O)Nc5ccc(C(F)(F)F)cc5)C[C@H]3N4)cc2)c1 (some centres undefined) | 16.9% [at 10 µM]
Clc1cccc(CSc2nc(NC3CCCCC3)c3ccccc3n2)c1 | 11% [at 10 µM]
CCc1onc(C)c1C1CCCN1Cc1cn(C)c2ccc(OC)cc12 (centres undefined) | 9.05% [at 0.68 µM]
COc1ccc(-c2nc(NCCc3ccc(Cl)cc3)c3ccccc3n2)cc1 | 25.9% [at 0.16 µM]
COc1ccc(-c2nc(NCc3ccc4c(c3)OCO4)c3ccccc3n2)cc1 | -12% [at 1.35 µM]
COc1ccc(-c2nc(NCc3ccc(Cl)cc3)c3ccccc3n2)cc1 | -9.43% [at 0.35 µM]
COc1ccc(-c2nc(NCCc3ccc(C)cc3)c3ccccc3n2)cc1 | 14.1% [at 0.16 µM]
CCc1ccc(CNc2nc(-c3ccc(Cl)cc3)nc3ccccc23)cc1 | 24.5%
Fc1ccc(CNc2nc(-c3ccc(Cl)cc3)nc3ccccc23)cc1 | 7.26%
CCC(C(=O)N1CSC[C@@H]1C(=O)NCCc1csc(-c2ccccc2)n1)c1ccccc1 (some centres undefined) | 16.6% [at 5 µM]
COc1cccc(-c2nc3c(s2)CN(C(=O)Nc2ccccc2C)CC3)c1 | 59.1%
CCCCOCCOCCOCc1cc2c(cc1CCC)OCO2 | 17.6%
COc1ccc(-c2nc(Nc3cccc(C)c3)c3ccccc3n2)cc1 | -18.2% [at 0.16 µM]
CCc1nc(OCC(=O)NCc2ccc(OC)cc2)c2ccccc2n1 | 25.3%
O=C(Cc1cccnc1)N1CC(=O)N2[C@H](CO)[C@H](c3ccc(/C=C/c4ccccc4)cc3)[C@@H]2C1 | 20.1% [at 10 µM]
C/C=C/c1ccc([C@H]2[C@H](CO)N3C(=O)CN(C(=O)NC4CCCCC4)C[C@@H]23)cc1 | 19.7%
CC(C)C#Cc1ccc([C@@H]2[C@@H](CO)N3C(=O)CN(C(=O)NC4CCCC4)C[C@H]23)cc1 | 19% [at 10 µM]
O=C(Cc1cccnc1)N1CC(=O)N2[C@H](CO)[C@@H](c3ccc(/C=C/c4ccccc4)cc3)[C@H]2C1 | 9.82% [at 10 µM]
CCc1ccc2c(c1)cc(S(=O)(=O)c1ccccc1)c(=O)n2CC(=O)NCCC1=CCCCC1 | -4.67% [at 2.6 µM]
Cc1nc(OCC(=O)NCc2ccc(F)cc2)c2ccccc2n1 | 25% [at 10 µM]
CCc1nc(OCC(=O)Nc2ccc(OC)cc2)c2ccccc2n1 | -14.2%
CC(=O)N1CCN(C(C)C)C(c2nnc3ccc(C(=O)N4CCCC4)cn23)C1 (centres undefined) | 43.3%
COc1ccc(-c2ccc([C@@H]3[C@@H](CO)N4C(=O)CN(Cc5ccccc5)C[C@H]34)cc2)cc1 | 18% [at 10 µM]

SMILES | max activity
COCC(=O)N1CC(=O)N2[C@H](CO)[C@@H](c3ccc(-c4ccncc4)cc3)[C@H]2C1 | 45.2%
COCC(=O)N1CC(=O)N2[C@H](CO)[C@@H](c3ccc(-c4ccccc4F)cc3)[C@H]2C1 | 43.4%
COc1ccc(-c2ccc([C@@H]3[C@@H](CO)N4C(=O)CN(Cc5ccccc5)C[C@@H]34)cc2)cc1 | 9.38% [at 5 µM]
Cc1ccc(CNC(=O)Cn2c(=O)c(S(=O)(=O)c3ccccc3)cc3ccccc32)cc1 | 11% [at 0.16 µM]
Cc1ccc2[nH]c(C(=O)N3CCN(c4ccccn4)CC3)c(NC(=O)c3ccc(Cl)cc3)c2c1 | 30.8% [at 10 µM]
COCC(=O)Nc1ccc(-c2nc(-c3ccc(C)cc3C)co2)cc1 | 13.9% [at 0.16 µM]
O=C(c1ccccc1F)N1CCC2(CC1)Nc1cc(F)ccc1-n1cccc12 | -7.85% [at 2.6 µM]
CCCCC(=O)Nc1ccc(-c2nc(-c3ccccc3)co2)cc1 | 9.5% [at 10 µM]
COCCCN1CCc2nc(SCc3nc(-c4ccc(OC)cc4)oc3C)[nH]c(=O)c2C1 | 25.5% [at 0.16 µM]
Cc1nc(CCNC(=O)C2CCN(S(=O)(=O)c3ccc(F)c(Cl)c3)CC2)cs1 | 8.69% [at 5 µM]
Cc1ccc(-c2coc(-c3ccc(NC(=O)Nc4cccc(Cl)c4)cc3)n2)cc1 | 13.6% [at 2.6 µM]
COc1ccc(-c2cc(C(=O)Nc3ccc4c(c3)CCC(=O)N4)c3ccccc3n2)cc1 | 13.4% [at 5 µM]
Cc1oc(-c2ccccc2)nc1Cn1nnc(-c2nc(-c3cccc(Cl)c3)no2)c1C | -9.25% [at 5 µM]
COc1ccc2[nH]cc(CCNC(=O)c3sc4ncnc(N(C)C5CCCCC5)c4c3C)c2c1 | 9.31% [at 5 µM]
Cc1ccc(-c2coc(-c3ccc(NC(=O)Nc4ccc(F)cc4F)cc3)n2)c(C)c1 | 9.31% [at 0.68 µM]
COc1ccc(Cl)cc1NC(=O)Nc1ccc(-c2nc(-c3ccccc3)co2)cc1 | -16.1% [at 0.68 µM]
COc1ccccc1CNC(=O)CCC1N=C2c3ccccc3N=C(SCc3ccccc3F)N2C1=O (centres undefined) | 8.88%
O=C(CCC1N=C2c3ccccc3N=C(SCc3ccccc3Cl)N2C1=O)NCc1cccs1 (centres undefined) | 20.4% [at 5 µM]
COc1ccc(CNC(=O)CC2N=C3c4ccccc4N=C(SCc4ccccc4Cl)N3C2=O)cc1 (centres undefined) | 18.1% [at 0.68 µM]
COc1ccccc1CNC(=O)CCC1N=C2c3ccccc3N=C(SCc3ccccc3Cl)N2C1=O (centres undefined) | -11% [at 0.35 µM]
O=C(CCC1N=C2c3ccccc3N=C(SCc3ccccc3F)N2C1=O)NCc1ccco1 (centres undefined) | 61.5% [at 10 µM]
COc1ccccc1CNC(=O)CC1N=C2c3ccccc3N=C(SCc3ccc(Cl)cc3)N2C1=O (centres undefined) | 28% [at 5 µM]
COc1ccc(CNC(=O)CC2N=C3c4ccccc4N=C(SCc4cc(=O)n5cc(Cl)ccc5n4)N3C2=O)cc1 (centres undefined) | -22.2%
COc1ccccc1CNC(=O)CC1N=C2c3ccccc3N=C(SCc3cc(=O)n4ccccc4n3)N2C1=O (centres undefined) | 17.5% [at 0.16 µM]
COc1ccc(CNC(=O)CCC2N=C3c4ccccc4N=C(SCc4ccccc4Cl)N3C2=O)cc1 (centres undefined) | -10.1% [at 0.16 µM]

SMILES | max activity
Cc1nc(OCC(=O)Nc2cc(Cl)ccc2C)c2ccccc2n1 | 25.9% [at 0.16 µM]
CCOC(=O)C1CCCN(c2nc(-c3ccc(OC)cc3)nc3ccccc23)C1 (centres undefined) | -19.8% [at 0.16 µM]
O=C(CC1N=C2c3ccccc3N=C(SCc3ccccc3F)N2C1=O)NCc1ccccc1 (centres undefined) | 8.54% [at 0.16 µM]
N#CCSC1=Nc2ccccc2C2=NC(CCC(=O)NCc3cccs3)C(=O)N12 (centres undefined) | 19.3% [at 1.35 µM]
O=C(CC1N=C2c3ccccc3N=C(SCc3ccccc3F)N2C1=O)NCc1ccc(F)cc1 (centres undefined) | 15.6% [at 0.68 µM]
CCOC(=O)CSC1=Nc2ccccc2C2=NC(CC(=O)NCc3cccs3)C(=O)N12 (centres undefined) | 29.5%
Cc1ccc(-c2coc(-c3ccc(NC(=O)NCCc4ccccc4)cc3)n2)cc1 | 19.3% [at 2.6 µM]
Clc1ccc(-c2nc(NC3CCCCCC3)c3ccccc3n2)cc1 | 14.3% [at 10 µM]
COc1ccc(-c2nc(NC3CCCCCC3)c3ccccc3n2)cc1 | 19.2% [at 0.16 µM]
COc1ccc(-c2nc(Nc3cc(OC)cc(OC)c3)c3ccccc3n2)cc1 | 19% [at 5 µM]
COc1ccc(-c2nc(NC3CCCCC3)c3ccccc3n2)cc1 | -27.2% [at 5 µM]
COc1ccc(-c2nc(Nc3ccccc3F)c3ccccc3n2)cc1 | 11.7%
Clc1ccc(-c2nc(NC3CCCCC3)c3ccccc3n2)cc1 | 16.4%
COc1ccc(-c2nc(Nc3ccc(Cl)cc3C)c3ccccc3n2)cc1 | -19.8% [at 10 µM]
Cc1cnc(N2CC[C@H]3CN(CC(=O)N(C)C)S(=O)(=O)[C@@H]3CC2)nc1 | 21.5%
O=C(CCc1ccc2nc(-c3ccccc3)[nH]c2c1)N1CCC(N2CCCCC2)CC1 | 57.7%
c1ccc(-n2ncc3c(NC4CCCCCCCCCCC4)ncnc32)cc1 | 53.5% [at 10 µM]
Cc1nc(-c2ccc(F)cc2)sc1-c1ccc(SCCN2CCCCC2)nn1 | 10.2% [at 0.16 µM]
Cc1ccc(Cn2c(=O)c3nn(C)cc3n3c(=O)n(Cc4nc(-c5cccc(C)c5)oc4C)nc23)cc1 | 8.72% [at 10 µM]
COc1ccc(-c2nc(N3CCN(c4cc(C)ccc4C)CC3)c3ccccc3n2)cc1 | 11.7% [at 0.68 µM]
Cc1ccc(CSC2=Nc3ccccc3C3=NC(CC(=O)NC4CCCCC4)C(=O)N23)cc1 (centres undefined) | 39.6%
O=C(CC1N=C2c3ccccc3N=C(SCc3ccccc3Cl)N2C1=O)NC1CCCCC1 (centres undefined) | 14%
O=C(CCC1N=C2c3ccccc3N=C(SCc3ccccc3F)N2C1=O)NC1CCCCC1 (centres undefined) | 96.1%
O=C(CC1N=C2c3ccccc3N=C(SCc3cccc(Cl)c3)N2C1=O)NC1CCCCC1 (centres undefined) | -15.8% [at 0.16 µM]
